Of roughly 7,900 targets only a part is listed; those with a hit were picked by preference. About 0.6% of all pairs of compound and target were hits.
Tests used:
Experiment in all cases: log2 fold change, soluble protein after heating vs DMSO (PISA); higher = thermal stabilisation; K562 cells, 10 uM, 30 min; active = over 0.2 and 3.5 SD of the protein, either way, in both replicates (recomputed)
IRAK-1-4 Inhibitor I = compound: C1COCCN1CCN2C3=CC=CC=C3N=C2NC(=O)C4=CC(=CC=C4)[N+](=O)[O-] [IRAK-1-4 Inhibitor I]
How it was run: (§1)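 For each measurement, 10 μM compound was applied for 30 min to K562 cells at 2×10^6 cells/mL. Aliquots were heated for 3 min across 48°C-58°C, pooled, and extracted in PBS with 0.5% NP-40 at 4°C; the supernatant after 21,000xg for 90 min was soluble protein. This was quantified by TMTpro 16plex LC-MS/MS with channel sums equalised, and thermal stability was reported relative to control samples from duplicates, on a log2 fold-change scale.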

ibrutinib = compound: C=CC(=O)N1CCC[C@@H](n2nc(-c3ccc(Oc4ccccc4)cc3)c3c(N)ncnc32)C1 [ibrutinib]
How it was run: as §1

[1] = compound: CC(=O)c1cnc2ccc(-c3cc(Cl)c(O)c(Cl)c3)nc2c1N[C@H]1CC[C@H](CN(C)C)CC1
How it was run: as §1

ralimetinib = compound: CC(C)(C)Cn1c(N)nc2ccc(-c3[nH]c(C(C)(C)C)nc3-c3ccc(F)cc3)nc21 [ralimetinib]
How it was run: as §1

[2] = compound: CC(C)(O)CC(=O)NCCn1ccc2ncnc(Nc3ccc(Oc4cccc(C(F)(F)F)c4)c(Cl)c3)c21
How it was run: as §1

[3] = compound: CC(C)C1=C2N=C(C=C(N2N=C1)NCC3=CC=CC=C3)NCCCCCCN
How it was run: as §1

[4] = compound: CC(C)C[C@@H](C=O)NC(=O)[C@H](CC(C)C)NC(=O)[C@H](CC(C)C)NC(=O)OCc1ccccc1
How it was run: as §1

pinometostat = compound: CC(C)N(C[C@H]1O[C@@H](n2cnc3c(N)ncnc32)[C@H](O)[C@@H]1O)[C@H]1C[C@@H](CCc2nc3cc(C(C)(C)C)ccc3[nH]2)C1 [pinometostat]
How it was run: as §1

[5] = compound: CC1=C(C(CC(=O)N1)C2=CC=C(C=C2)C(F)(F)F)C(=O)NC3=C(C=C4C(=C3)C=NN4)F
How it was run: as §1

[6] = compound: CC1=C(C2=C(C=C1)C(=O)C3=CC=CC=C3N2CCCN)C
How it was run: as §1

Measured: log2 fold change

TMEM9 (UniProt Q9P0T7)
inactive: IRAK-1-4 Inhibitor I 0.076 | ibrutinib 0.039 | [1] 0.012 | ralimetinib -0.003 | [2] -0.07 | [3] -0.211 | [4] 0.064 | pinometostat -0.042 | [5] 0.067 | [6] -0.013

TRIP10 (UniProt Q15642)
inactive: IRAK-1-4 Inhibitor I 0.007 | ibrutinib 0.002 | [1] 0.009 | ralimetinib 0.001 | [2] 0 | [3] -0.022 | [4] 0.007 | pinometostat -0.007 | [5] -0.009 | [6] -0.02

TUBAL3 (UniProt A6NHL2)
inactive: IRAK-1-4 Inhibitor I -0.046 | ibrutinib -0.005 | [1] -0.039 | ralimetinib -0.044 | [2] -0.047 | [3] 0.003 | [4] -0.102 | pinometostat -0.108 | [5] 0.11 | [6] -0.094

WDCP (UniProt Q9H6R7)
inactive: IRAK-1-4 Inhibitor I -0.01 | ibrutinib -0.038 | [1] 0.078 | ralimetinib -0.006 | [2] -0.053 | [3] 0.032 | [4] 0.014 | pinometostat 0.076 | [5] 0.055 | [6] 0.023

USP24 (UniProt Q9UPU5)
inactive: IRAK-1-4 Inhibitor I 0.052 | ibrutinib 0.086 | [1] 0.156 | ralimetinib -0.077 | [2] -0.093 | [3] 0.004 | [4] -0.043 | pinometostat -0.026 | [5] -0.08 | [6] 0.017

WDR46 (UniProt O15213)
inactive: IRAK-1-4 Inhibitor I -0.159 | ibrutinib 0.099 | [1] 0.15 | ralimetinib 0.175 | [2] 0.066 | [3] 0.192 | [4] 0.154 | pinometostat 0.242 | [5] 0.033 | [6] -0.382

VARS2, A0A0G2JL52
inactive: IRAK-1-4 Inhibitor I 0.012 | ibrutinib 0.014 | [1] -0.03 | ralimetinib 0.064 | [2] -0.074 | [3] -0.177 | [4] 0.025 | pinometostat -0.014 | [5] 0.003 | [6] 0.082

VWA8 (UniProt A3KMH1)
inactive: IRAK-1-4 Inhibitor I 0.022 | ibrutinib -0.015 | [1] -0.041 | ralimetinib 0.016 | [2] -0.115 | [3] -0.149 | [4] -0.032 | pinometostat -0.004 | [5] 0.009 | [6] 0.021

USP7 (UniProt Q93009)
inactive: IRAK-1-4 Inhibitor I -0.102 | ibrutinib -0.021 | [1] -0.078 | ralimetinib 0 | [2] -0.172 | [3] -0.198 | [4] 0.012 | pinometostat 0.024 | [5] 0 | [6] 0.17

XPOT (UniProt O43592)
active: [3] -0.345
inactive: IRAK-1-4 Inhibitor I -0.035 | ibrutinib -0.061 | [1] 0.064 | ralimetinib -0.079 | [2] -0.146 | [4] 0.053 | pinometostat 0.03 | [5] 0.001 | [6] 0.033

XPNPEP1 isoform 3 (UniProt Q9NQW7)
inactive: IRAK-1-4 Inhibitor I 0.07 | ibrutinib -0.002 | [1] -0.011 | ralimetinib -0.03 | [2] -0.016 | [3] -0.135 | [4] -0.073 | pinometostat -0.006 | [5] -0.014 | [6] 0.045

UCHL5 isoform 3 (UniProt Q9Y5K5)
inactive: IRAK-1-4 Inhibitor I -0.012 | ibrutinib -0.222 | [1] -0.021 | ralimetinib 0.006 | [2] -0.357 | [3] -0.143 | [4] 0.077 | pinometostat -0.044 | [5] 0.068 | [6] 0.028

TRIM4 (UniProt Q9C037)
Chain of UniProt Q9C037 (Q9C037 whole entry, looked up): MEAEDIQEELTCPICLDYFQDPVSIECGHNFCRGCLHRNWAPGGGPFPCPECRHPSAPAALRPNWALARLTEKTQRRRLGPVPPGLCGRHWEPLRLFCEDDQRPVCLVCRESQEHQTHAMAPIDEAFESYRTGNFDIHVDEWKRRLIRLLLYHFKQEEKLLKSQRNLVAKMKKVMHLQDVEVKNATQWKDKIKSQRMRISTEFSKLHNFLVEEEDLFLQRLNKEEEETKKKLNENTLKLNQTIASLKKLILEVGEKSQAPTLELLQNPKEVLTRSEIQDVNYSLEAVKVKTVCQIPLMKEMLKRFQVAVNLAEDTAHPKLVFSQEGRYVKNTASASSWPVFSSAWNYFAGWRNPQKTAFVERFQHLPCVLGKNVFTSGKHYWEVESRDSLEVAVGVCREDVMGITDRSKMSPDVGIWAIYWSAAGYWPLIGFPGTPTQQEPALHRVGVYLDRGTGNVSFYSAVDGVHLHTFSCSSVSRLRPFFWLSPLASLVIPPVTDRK
inactive: IRAK-1-4 Inhibitor I -0.157 | ibrutinib 0.173 | [1] -0.063 | ralimetinib 0.023 | [2] -0.183 | [3] -0.078 | [4] -0.013 | pinometostat 0.173 | [5] -0.023 | [6] 0.089

UBAP2L isoform 1 (UniProt Q14157)
inactive: IRAK-1-4 Inhibitor I 0.076 | ibrutinib -0.006 | [1] 0.007 | ralimetinib -0.025 | [2] 0.016 | [3] 0.103 | [4] 0.029 | pinometostat -0.031 | [5] 0.073 | [6] 0.055

WASH2P (UniProt Q6VEQ5)
inactive: IRAK-1-4 Inhibitor I 0.001 | ibrutinib -0.049 | [1] 0.052 | ralimetinib 0.022 | [2] 0.048 | [4] 0.025 | pinometostat -0.016 | [5] -0.022 | [6] 0.026
active: [3] -0.234

TNFAIP8 isoform 4 (UniProt O95379)
Chain of UniProt O95379 (O95379 whole entry, looked up): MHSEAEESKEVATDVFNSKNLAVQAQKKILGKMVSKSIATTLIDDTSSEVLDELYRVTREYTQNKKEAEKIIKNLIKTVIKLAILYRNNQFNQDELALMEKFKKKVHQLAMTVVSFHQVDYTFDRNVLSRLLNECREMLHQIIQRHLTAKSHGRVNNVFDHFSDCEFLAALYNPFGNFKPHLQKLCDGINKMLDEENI
inactive: IRAK-1-4 Inhibitor I -0.018 | ibrutinib -0.036 | [1] -0.036 | ralimetinib 0 | [2] -0.037 | [3] -0.075 | [4] -0.047 | pinometostat -0.065 | [5] -0.001 | [6] -0.037

TRAPPC8 (UniProt Q9Y2L5)
inactive: IRAK-1-4 Inhibitor I -0.02 | ibrutinib 0.015 | [1] -0.02 | ralimetinib 0.011 | [2] -0.056 | [3] -0.071 | [4] 0.044 | pinometostat 0.072 | [5] 0.002 | [6] 0.003

UBR2 (UniProt Q8IWV8)
Chain of UniProt Q8IWV8 (Q8IWV8 whole entry, looked up): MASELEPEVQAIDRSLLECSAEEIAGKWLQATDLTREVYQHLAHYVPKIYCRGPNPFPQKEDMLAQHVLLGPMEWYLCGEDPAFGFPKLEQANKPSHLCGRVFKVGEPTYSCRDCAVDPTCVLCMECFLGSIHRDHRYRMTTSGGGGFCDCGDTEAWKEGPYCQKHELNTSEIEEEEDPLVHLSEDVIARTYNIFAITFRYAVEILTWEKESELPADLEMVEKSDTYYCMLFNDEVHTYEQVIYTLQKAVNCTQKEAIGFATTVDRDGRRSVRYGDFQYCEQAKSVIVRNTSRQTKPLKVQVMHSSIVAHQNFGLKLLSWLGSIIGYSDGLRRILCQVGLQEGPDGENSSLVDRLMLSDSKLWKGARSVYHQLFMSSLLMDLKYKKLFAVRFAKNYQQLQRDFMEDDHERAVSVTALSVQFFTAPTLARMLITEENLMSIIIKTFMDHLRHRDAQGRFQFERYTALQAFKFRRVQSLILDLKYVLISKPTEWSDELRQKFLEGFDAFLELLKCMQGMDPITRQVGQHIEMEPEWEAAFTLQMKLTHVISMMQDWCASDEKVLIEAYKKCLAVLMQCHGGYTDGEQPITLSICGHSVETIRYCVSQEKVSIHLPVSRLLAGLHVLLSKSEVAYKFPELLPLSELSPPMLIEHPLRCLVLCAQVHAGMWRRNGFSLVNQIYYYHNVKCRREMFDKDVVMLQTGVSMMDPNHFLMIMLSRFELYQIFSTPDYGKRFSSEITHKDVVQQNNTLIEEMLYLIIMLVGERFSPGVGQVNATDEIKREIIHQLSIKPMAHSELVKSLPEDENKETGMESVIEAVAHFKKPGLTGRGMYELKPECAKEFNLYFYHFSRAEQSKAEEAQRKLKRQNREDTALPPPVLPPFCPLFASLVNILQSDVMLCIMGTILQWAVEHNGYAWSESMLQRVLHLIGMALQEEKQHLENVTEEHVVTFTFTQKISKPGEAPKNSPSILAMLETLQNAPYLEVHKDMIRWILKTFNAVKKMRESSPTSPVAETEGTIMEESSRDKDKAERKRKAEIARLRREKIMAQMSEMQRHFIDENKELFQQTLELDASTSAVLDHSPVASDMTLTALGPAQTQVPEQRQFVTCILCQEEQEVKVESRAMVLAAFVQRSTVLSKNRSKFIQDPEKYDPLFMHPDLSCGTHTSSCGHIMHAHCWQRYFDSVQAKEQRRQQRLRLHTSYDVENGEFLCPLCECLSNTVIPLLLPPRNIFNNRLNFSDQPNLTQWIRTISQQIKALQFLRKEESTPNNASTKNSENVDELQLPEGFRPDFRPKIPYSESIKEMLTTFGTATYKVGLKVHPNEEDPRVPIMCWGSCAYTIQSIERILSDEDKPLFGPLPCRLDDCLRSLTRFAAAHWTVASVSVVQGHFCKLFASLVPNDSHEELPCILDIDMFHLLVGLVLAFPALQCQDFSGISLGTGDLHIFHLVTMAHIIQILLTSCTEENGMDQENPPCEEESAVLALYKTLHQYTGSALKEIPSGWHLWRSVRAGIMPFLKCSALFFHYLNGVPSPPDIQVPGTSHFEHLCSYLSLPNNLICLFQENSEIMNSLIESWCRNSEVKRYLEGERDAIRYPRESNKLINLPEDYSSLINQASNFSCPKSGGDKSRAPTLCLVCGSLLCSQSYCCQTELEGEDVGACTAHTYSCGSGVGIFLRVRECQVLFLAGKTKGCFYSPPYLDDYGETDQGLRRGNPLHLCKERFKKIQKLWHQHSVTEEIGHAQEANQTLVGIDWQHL
inactive: IRAK-1-4 Inhibitor I 0.002 | ibrutinib -0.102 | [1] -0.11 | ralimetinib 0.029 | [2] -0.086 | [3] -0.058 | pinometostat 0.137 | [5] -0.01 | [6] 0.076
active: [4] 0.351

WASHC5 (UniProt Q12768)
active: [3] -0.277
inactive: IRAK-1-4 Inhibitor I -0.042 | ibrutinib 0.007 | [1] -0.024 | ralimetinib 0.072 | [2] -0.116 | [4] 0.003 | pinometostat 0.067 | [5] -0.049 | [6] -0.014

TSFM (UniProt P43897)
inactive: IRAK-1-4 Inhibitor I -0.065 | ibrutinib -0.134 | [1] -0.067 | ralimetinib 0.011 | [2] -0.254 | [3] 0.069 | [4] -0.058 | pinometostat -0.08 | [5] -0.066 | [6] 0.258

VPS52 (UniProt Q8N1B4)
Chain of UniProt Q8N1B4 (Q8N1B4 whole entry, looked up): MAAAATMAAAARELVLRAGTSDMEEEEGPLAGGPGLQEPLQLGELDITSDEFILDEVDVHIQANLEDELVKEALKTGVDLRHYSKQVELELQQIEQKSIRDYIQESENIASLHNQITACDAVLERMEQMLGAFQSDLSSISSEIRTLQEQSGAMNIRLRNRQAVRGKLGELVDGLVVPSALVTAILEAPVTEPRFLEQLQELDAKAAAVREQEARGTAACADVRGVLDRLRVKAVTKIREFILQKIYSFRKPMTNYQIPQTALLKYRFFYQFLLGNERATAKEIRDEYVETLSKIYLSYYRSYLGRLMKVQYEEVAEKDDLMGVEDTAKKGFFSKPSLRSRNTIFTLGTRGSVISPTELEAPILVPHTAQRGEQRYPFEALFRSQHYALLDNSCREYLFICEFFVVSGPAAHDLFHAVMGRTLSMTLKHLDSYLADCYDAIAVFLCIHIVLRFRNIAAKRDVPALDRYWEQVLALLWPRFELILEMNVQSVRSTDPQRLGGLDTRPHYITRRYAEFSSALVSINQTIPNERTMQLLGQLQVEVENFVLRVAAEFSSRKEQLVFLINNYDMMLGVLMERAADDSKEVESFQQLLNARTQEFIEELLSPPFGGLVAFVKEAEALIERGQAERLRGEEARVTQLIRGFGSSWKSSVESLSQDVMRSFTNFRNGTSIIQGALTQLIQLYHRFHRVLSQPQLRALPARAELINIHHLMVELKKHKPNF
inactive: IRAK-1-4 Inhibitor I -0.057 | ibrutinib 0.068 | [1] 0 | ralimetinib 0.05 | [2] -0.161 | [3] -0.02 | [4] 0.088 | pinometostat 0.048 | [5] -0.018 | [6] 0.142

USP25 isoform 3 (UniProt Q9UHP3)
inactive: IRAK-1-4 Inhibitor I 0.002 | ibrutinib -0.002 | [1] -0.019 | ralimetinib -0.027 | [2] 0.015 | [3] 0.001 | [4] 0.052 | pinometostat 0.001 | [5] 0.043 | [6] 0.002

TOP2A isoform 4 (UniProt P11388)
inactive: IRAK-1-4 Inhibitor I -0.145 | ibrutinib 0.116 | [1] 0.154 | ralimetinib 0.324 | [2] 0 | [3] -0.125 | [4] 0.261 | pinometostat 0.533 | [5] 0.041
active: [6] -0.968

WDR7 (UniProt Q9Y4E6)
Chain of UniProt Q9Y4E6 (Q9Y4E6 whole entry, looked up): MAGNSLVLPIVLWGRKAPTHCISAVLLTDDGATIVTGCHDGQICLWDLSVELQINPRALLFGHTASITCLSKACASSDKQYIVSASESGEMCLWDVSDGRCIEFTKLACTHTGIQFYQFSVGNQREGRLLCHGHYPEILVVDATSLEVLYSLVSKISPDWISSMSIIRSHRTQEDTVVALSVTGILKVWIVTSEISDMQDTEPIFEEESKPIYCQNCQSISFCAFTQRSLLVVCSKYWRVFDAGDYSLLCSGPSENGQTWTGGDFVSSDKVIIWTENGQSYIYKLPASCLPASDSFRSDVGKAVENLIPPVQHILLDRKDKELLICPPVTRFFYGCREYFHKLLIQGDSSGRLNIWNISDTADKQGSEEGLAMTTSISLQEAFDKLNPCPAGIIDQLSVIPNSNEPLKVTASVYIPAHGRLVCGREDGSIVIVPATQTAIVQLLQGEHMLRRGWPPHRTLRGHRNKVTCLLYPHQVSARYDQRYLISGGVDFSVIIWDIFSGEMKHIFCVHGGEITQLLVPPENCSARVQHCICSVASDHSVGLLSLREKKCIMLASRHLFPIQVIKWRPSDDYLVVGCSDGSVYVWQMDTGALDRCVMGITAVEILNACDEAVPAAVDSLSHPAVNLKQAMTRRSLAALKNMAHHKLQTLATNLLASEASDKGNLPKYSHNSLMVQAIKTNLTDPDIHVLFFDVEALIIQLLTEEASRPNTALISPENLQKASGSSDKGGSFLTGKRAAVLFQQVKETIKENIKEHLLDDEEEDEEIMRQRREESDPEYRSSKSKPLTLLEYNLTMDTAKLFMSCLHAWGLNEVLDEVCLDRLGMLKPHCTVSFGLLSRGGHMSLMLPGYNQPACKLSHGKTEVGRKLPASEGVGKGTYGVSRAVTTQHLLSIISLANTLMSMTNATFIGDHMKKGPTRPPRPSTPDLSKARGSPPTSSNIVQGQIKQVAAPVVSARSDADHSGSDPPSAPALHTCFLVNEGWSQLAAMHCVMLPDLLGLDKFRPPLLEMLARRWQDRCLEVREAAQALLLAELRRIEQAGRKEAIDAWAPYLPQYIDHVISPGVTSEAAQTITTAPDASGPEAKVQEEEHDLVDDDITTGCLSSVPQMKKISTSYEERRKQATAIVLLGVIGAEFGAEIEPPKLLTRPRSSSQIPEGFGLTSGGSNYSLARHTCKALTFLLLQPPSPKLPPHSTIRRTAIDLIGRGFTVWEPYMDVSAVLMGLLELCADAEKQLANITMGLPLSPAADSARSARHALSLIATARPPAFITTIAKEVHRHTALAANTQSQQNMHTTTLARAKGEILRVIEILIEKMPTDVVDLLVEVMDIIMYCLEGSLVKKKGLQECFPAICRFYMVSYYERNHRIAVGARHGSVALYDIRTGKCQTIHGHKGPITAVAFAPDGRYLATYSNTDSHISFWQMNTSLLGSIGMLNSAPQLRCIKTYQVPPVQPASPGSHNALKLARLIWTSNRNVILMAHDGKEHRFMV
inactive: IRAK-1-4 Inhibitor I -0.112 | ibrutinib -0.027 | [1] -0.078 | ralimetinib 0.067 | [2] -0.141 | [4] 0.1 | pinometostat 0.062 | [5] 0.029 | [6] 0.122
active: [3] -0.429

TOMM5 isoform 2 (UniProt Q8N4H5)
Chain of UniProt Q8N4H5 (Q8N4H5 whole entry, looked up): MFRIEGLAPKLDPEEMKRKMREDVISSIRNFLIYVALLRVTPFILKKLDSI
inactive: IRAK-1-4 Inhibitor I 0.037 | ibrutinib 0.01 | [1] -0.033 | ralimetinib -0.099 | [2] -0.048 | [3] 0.221 | [4] 0.036 | pinometostat 0.148 | [5] -0.004 | [6] 0.003

UBA52 (UniProt P62987)
inactive: IRAK-1-4 Inhibitor I -0.098 | ibrutinib 0.091 | [1] 0.21 | ralimetinib 0.139 | [2] 0.107 | [3] 0.044 | [4] 0.147 | pinometostat 0.358 | [6] -0.532

TMEM41A (UniProt Q96HV5)
Chain of UniProt Q96HV5 (Q96HV5 whole entry, looked up): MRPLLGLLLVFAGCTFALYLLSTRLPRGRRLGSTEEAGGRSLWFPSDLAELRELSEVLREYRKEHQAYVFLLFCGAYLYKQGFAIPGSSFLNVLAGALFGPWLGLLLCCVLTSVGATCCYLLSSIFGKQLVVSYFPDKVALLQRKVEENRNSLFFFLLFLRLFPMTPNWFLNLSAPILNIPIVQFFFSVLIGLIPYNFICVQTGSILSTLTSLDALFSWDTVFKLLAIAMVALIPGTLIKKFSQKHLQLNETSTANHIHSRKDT
inactive: IRAK-1-4 Inhibitor I -0.022 | ibrutinib -0.007 | [1] -0.04 | ralimetinib 0.033 | [2] 0.022 | [3] 0.043 | [4] -0.079 | pinometostat -0.06 | [5] 0.035 | [6] 0.151

TMEM164 (UniProt Q5U3C3)
inactive: IRAK-1-4 Inhibitor I 0.057 | ibrutinib -0.036 | [1] -0.088 | [2] -0.025 | [3] -0.309 | pinometostat -0.073 | [5] -0.08 | [6] 0.066

UXT isoform 2 (UniProt Q9UBK9)
inactive: IRAK-1-4 Inhibitor I 0.103 | ibrutinib -0.033 | [1] -0.019 | ralimetinib -0.031 | [2] -0.005 | [3] 0.316 | [4] 0.082 | pinometostat -0.141 | [5] -0.016 | [6] 0.194

VPS39 (UniProt Q96JC1)
inactive: IRAK-1-4 Inhibitor I -0.055 | ibrutinib -0.015 | [1] -0.036 | ralimetinib -0.018 | [2] -0.039 | [3] -0.265 | [4] 0.031 | pinometostat 0.032 | [5] -0.027 | [6] 0.008
